Reference: PubChem BioAssay (Tox21)
Records with an inconclusive call do not appear. Where a call stands in place of a potency, no number is given. Where a structure was tested more than once in an assay, its records may differ in their call. Active and inactive are the calls of the source. Calls follow the shape of the full dose curve.

target: Acetylcholinesterase (Homo sapiens) (UniProt P22303); experiment: Acetylcholinesterase (AChE) small molecule antagonists: fluorescence cell-based qHTS assay (AID 1347398); conditions: SH-SY5Y cells; Potency: AChE activity; outcome: AChE activity; series mostly up to 115 µM; also: nearly all actives have a fitted effect of over 50% in size; also: potency is read from the fitted curve at half-maximal effect
Sequence (P22303 whole entry, looked up): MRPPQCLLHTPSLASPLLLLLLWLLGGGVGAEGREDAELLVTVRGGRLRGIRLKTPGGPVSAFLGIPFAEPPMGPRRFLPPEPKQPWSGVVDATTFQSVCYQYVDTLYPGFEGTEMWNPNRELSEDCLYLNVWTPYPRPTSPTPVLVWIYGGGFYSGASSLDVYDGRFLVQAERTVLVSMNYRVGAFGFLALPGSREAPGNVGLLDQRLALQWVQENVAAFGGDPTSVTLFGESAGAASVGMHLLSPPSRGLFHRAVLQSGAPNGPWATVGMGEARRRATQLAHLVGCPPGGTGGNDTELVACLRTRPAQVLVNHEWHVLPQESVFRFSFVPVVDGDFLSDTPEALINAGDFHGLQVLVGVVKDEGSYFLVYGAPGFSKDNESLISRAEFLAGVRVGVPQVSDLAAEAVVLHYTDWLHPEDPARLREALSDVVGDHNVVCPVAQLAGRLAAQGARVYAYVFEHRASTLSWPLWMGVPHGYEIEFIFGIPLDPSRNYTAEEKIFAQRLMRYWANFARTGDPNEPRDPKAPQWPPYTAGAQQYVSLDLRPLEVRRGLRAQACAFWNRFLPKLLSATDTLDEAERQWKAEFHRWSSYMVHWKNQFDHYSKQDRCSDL
Method in brief: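 Fluorimetric cell-based assay: intact SH-SY5Y cells, 30 min compound preincubation at 37 C, acetylthiocholine substrate with thiol probe Thiolite Green, 40 min RT development, fluorescence 490/520 nm.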

| Structure (SMILES) | Potency | outcome | activity change, negative = inhibition |
| --- | --- | --- | --- |
| C1CCC2OC2C1 (stereo not given) | inactive | – | – |
| CC(C)C(=O)C(C)C | inactive | – | – |
| O=Cc1ccccc1C=O | inactive | – | – |
| CCCCCCCC(OC)OC | inactive | – | – |
| Cn1c(=O)c2c(ncn2CC2OCCO2)n(C)c1=O | inactive | – | – |
| COS(C)(=O)=O | inactive | – | – |
| COC(=O)CCC(=O)OC | inactive | – | – |
| CC(CO)(CO)CO | inactive | – | – |
| C=Cc1c(C)c2cc3[nH]c(cc4nc(cc5nc(cc1[nH]2)C(C)=C5CCC(=O)O)C(CCC(=O)O)=C4C)c(C)c3C=C | inactive | – | – |
| COc1cc2c(cc1OC)CN(C(=O)[C@H](C)N[C@@H](CCc1ccccc1)C(=O)O)[C@H](C(=O)O)C2 | inactive | – | – |
| CNC[C@H](O)c1ccc(O)c(O)c1 | – | inactive | – |
| CC1(C)O[C@@H]2C[C@H]3[C@@H]4C[C@H](F)C5=CC(=O)CC[C@]5(C)[C@H]4[C@@H](O)C[C@]3(C)[C@]2(C(=O)CO)O1 | inactive | – | – |
| COC(=O)c1ccc(C)cc1C1=NC(C)(C(C)C)C(=O)N1 (stereo not given) | inactive | – | – |
| CCCC(C)CO (stereo not given) | inactive | – | – |
| Cc1[nH]c(C)c(Cl)c(=O)c1Cl | – | – | -0.55% [at 23.8 µM] (inactive) |
| [Cl][Bi]([Cl])([c]1ccccc1)([c]1ccccc1)[c]1ccccc1 | inactive | – | – |
| COc1cc(NS(=O)(=O)c2ccc(N)cc2)ncn1 | inactive | – | – |
| COC[C@H](c1ccc(C(F)(F)F)cc1)N1CCN(C2(C)CCN(C(=O)c3c(C)ncnc3C)CC2)C[C@H]1C | inactive | – | – |
| C=C(C)C(=O)OCCCCCCCC(C)C | inactive | – | – |
| CC(=O)c1ccc(C)cc1 | inactive | – | – |

| Structure (SMILES) | Potency | outcome | activity change, negative = inhibition |
| --- | --- | --- | --- |
| ClC(c1ccccc1)(c1ccccc1)c1ccccc1 | inactive | – | – |
| C=CCOC(=O)CC(C)C | inactive | – | – |
| O=C(O)Cc1csc(-c2ccc(Cl)cc2)n1 | inactive | – | – |
| Nc1nc2c(ncn2COCCO)c(=O)[nH]1 | inactive | – | – |
| COC(=O)CCCCC(=O)O | inactive | – | – |
| COC(=O)c1nc(Cl)c(Cl)nc1N | inactive | – | – |
| CN(C)C(=O)NC1(c2ccccc2)CCN(CCC[C@]2(c3ccc(Cl)c(Cl)c3)CCCN(C(=O)c3ccccc3)C2)CC1 | – | – | -16% [at 23.8 µM] (inactive) |
| CCCCCCC(O)CCCCCCCCCCC(=O)O (stereo not given) | inactive | – | – |
| CCCCC(CC)COC(=O)COc1cc(Cl)c(Cl)cc1Cl (stereo not given) | inactive | – | – |
| CCCCC(CC)C(=O)OCCOCCOCCOC(=O)C(CC)CCCC (stereo not given) | inactive | – | – |
| CCCCCCCCCCCCCCCC(=O)OCC | inactive | – | – |
| C=CC(=O)OCCOCCOCC | inactive | – | – |
| O=C(O)c1cc(=O)c2c(OCC(O)COc3cccc4oc(C(=O)O)cc(=O)c34)cccc2o1 | inactive | – | – |
| CC(CN)CCCN (stereo not given) | inactive | – | – |
| O=C(O)CNC(=O)c1ccc(CO)o1 | inactive | – | – |
| CC(C)(CO)[N+](=O)[O-] | inactive | – | – |
| CC(=O)OCC(COC(C)=O)OC(C)=O | 31.3 µM (active) and inactive | – | – |
| CCCCC(C=O)CC (stereo not given) | inactive | – | – |
| Nc1cccc(S(=O)(=O)c2cccc(N)c2)c1 | inactive | – | – |
| C[Si](C)(C)O[Si](O)(O)O | inactive | – | – |

target: Acetylcholinesterase (Homo sapiens) (UniProt P22303); experiment: Acetylcholinesterase (AChE) small molecule antagonists: enzyme-based qHTS assay with human liver microsomes (AID 1347399); conditions: Potency: qHTS inhibition; outcome: qHTS inhibition; series mostly up to 115 µM; also: nearly all actives have a fitted effect of over 60% in size
Method in brief: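 Recombinant human AChE (50 mU/mL in the enzyme mix) and human liver microsomes (0.25 mg/mL final) were preincubated with compound and NADPH (0.25 mg/mL final) for 30 min at 37 C. Acetylthiocholine/DTNB was then added; thiocholine was read colorimetrically after 10 min at room temperature.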

| Structure (SMILES) | Potency | outcome | activity change, negative = inhibition |
| --- | --- | --- | --- |
| C1CCC2OC2C1 (stereo not given) | inactive | – | – |
| CC(C)C(=O)C(C)C | inactive | – | – |
| O=Cc1ccccc1C=O | inactive | – | – |
| CCCCCCCC(OC)OC | inactive | – | – |
| Cn1c(=O)c2c(ncn2CC2OCCO2)n(C)c1=O | inactive | – | – |
| COS(C)(=O)=O | inactive | – | – |
| COC(=O)CCC(=O)OC | inactive | – | – |
| CC(CO)(CO)CO | inactive | – | – |
| C=Cc1c(C)c2cc3[nH]c(cc4nc(cc5nc(cc1[nH]2)C(C)=C5CCC(=O)O)C(CCC(=O)O)=C4C)c(C)c3C=C | inactive | – | – |
| COc1cc2c(cc1OC)CN(C(=O)[C@H](C)N[C@@H](CCc1ccccc1)C(=O)O)[C@H](C(=O)O)C2 | inactive | – | – |
| CNC[C@H](O)c1ccc(O)c(O)c1 | – | inactive | – |
| CC1(C)O[C@@H]2C[C@H]3[C@@H]4C[C@H](F)C5=CC(=O)CC[C@]5(C)[C@H]4[C@@H](O)C[C@]3(C)[C@]2(C(=O)CO)O1 | inactive | – | – |
| COC(=O)c1ccc(C)cc1C1=NC(C)(C(C)C)C(=O)N1 (stereo not given) | inactive | – | – |
| CCCC(C)CO (stereo not given) | inactive | – | – |
| Cc1[nH]c(C)c(Cl)c(=O)c1Cl | – | – | -0.336% [at 23.6 µM] (inactive) |
| [Cl][Bi]([Cl])([c]1ccccc1)([c]1ccccc1)[c]1ccccc1 | inactive | – | – |
| COc1cc(NS(=O)(=O)c2ccc(N)cc2)ncn1 | inactive | – | – |
| COC[C@H](c1ccc(C(F)(F)F)cc1)N1CCN(C2(C)CCN(C(=O)c3c(C)ncnc3C)CC2)C[C@H]1C | inactive | – | – |
| C=C(C)C(=O)OCCCCCCCC(C)C | inactive | – | – |
| CC(=O)c1ccc(C)cc1 | inactive | – | – |

| Structure (SMILES) | Potency | outcome | activity change, negative = inhibition |
| --- | --- | --- | --- |
| ClC(c1ccccc1)(c1ccccc1)c1ccccc1 | inactive | – | – |
| C=CCOC(=O)CC(C)C | inactive | – | – |
| O=C(O)Cc1csc(-c2ccc(Cl)cc2)n1 | inactive | – | – |
| Nc1nc2c(ncn2COCCO)c(=O)[nH]1 | inactive | – | – |
| COC(=O)CCCCC(=O)O | inactive | – | – |
| COC(=O)c1nc(Cl)c(Cl)nc1N | inactive | – | – |
| CN(C)C(=O)NC1(c2ccccc2)CCN(CCC[C@]2(c3ccc(Cl)c(Cl)c3)CCCN(C(=O)c3ccccc3)C2)CC1 | – | – | 4.25% [at 23.6 µM] (inactive) |
| CCCCCCC(O)CCCCCCCCCCC(=O)O (stereo not given) | inactive | – | – |
| CCCCC(CC)COC(=O)COc1cc(Cl)c(Cl)cc1Cl (stereo not given) | inactive | – | – |
| CCCCC(CC)C(=O)OCCOCCOCCOC(=O)C(CC)CCCC (stereo not given) | inactive | – | – |
| CCCCCCCCCCCCCCCC(=O)OCC | inactive | – | – |
| C=CC(=O)OCCOCCOCC | inactive | – | – |
| O=C(O)c1cc(=O)c2c(OCC(O)COc3cccc4oc(C(=O)O)cc(=O)c34)cccc2o1 | inactive | – | – |
| CC(CN)CCCN (stereo not given) | inactive | – | – |
| O=C(O)CNC(=O)c1ccc(CO)o1 | inactive | – | – |
| CC(C)(CO)[N+](=O)[O-] | inactive | – | – |
| CC(=O)OCC(COC(C)=O)OC(C)=O | inactive | – | – |
| CCCCC(C=O)CC (stereo not given) | inactive | – | – |
| Nc1cccc(S(=O)(=O)c2cccc(N)c2)c1 | inactive | – | – |
| C[Si](C)(C)O[Si](O)(O)O | inactive | – | – |
